The list is not random: actives were taken first. Their share in the collection is about 8.9%.
M1 antag = antagonists of rat M1 muscarinic receptor; P08482; CHO-M1 cells, Fluo-4 calcium, ACh EC80 antagonist mode; active compounds read low; B-score at 10 µM; 3.4% of 64,000 active; AID 628;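 active means calcium fluorescence response, raw or row-and-column corrected B-score, differing from the plate sample mean either way at a set confidence level, mostly lower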
Target sequence (P08482 whole entry, looked up): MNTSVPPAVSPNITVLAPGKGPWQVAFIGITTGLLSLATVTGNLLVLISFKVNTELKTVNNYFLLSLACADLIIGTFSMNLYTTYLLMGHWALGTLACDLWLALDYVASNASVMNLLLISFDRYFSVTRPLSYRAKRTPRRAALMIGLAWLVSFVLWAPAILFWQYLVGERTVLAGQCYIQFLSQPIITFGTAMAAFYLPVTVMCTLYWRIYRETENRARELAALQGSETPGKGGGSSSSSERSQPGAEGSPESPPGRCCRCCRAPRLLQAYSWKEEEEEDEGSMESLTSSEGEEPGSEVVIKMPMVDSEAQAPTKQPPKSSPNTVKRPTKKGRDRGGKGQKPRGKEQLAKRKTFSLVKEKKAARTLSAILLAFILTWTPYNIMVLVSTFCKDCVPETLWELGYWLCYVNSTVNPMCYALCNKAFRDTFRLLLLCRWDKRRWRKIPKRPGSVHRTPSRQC
D1 mod = allosteric modulators of human D1 dopamine receptor | HEK293 D1, CRE-luciferase, dopamine EC30 potentiation; actives deviate in either direction | AID 641 | B-score at 10 µM | P21728 | 5.9% of 58,000 active;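 active means luminescence count or its row- and column-corrected plate score outside the 99.7% band of the plate's sample wells, on either side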
WNV protease inh = WNV NS2B-NS3 proteinase inhibition; WNV NS2B-NS3 protease, fluorogenic substrate Ex360/Em465; active compounds read low; z-score (concentration not given with the values); 0.18% of 65,000 active; in the data active means z-score below about -3
Htt clearance = compounds clearing mutant huntingtin protein; HeLa Exon1htt(103Q)mCFP, aggregate imaging; zero = plate's median compound well; inhibition, % at 1.5 µM; 0.42% of 47,000 active;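 active means inhibition of aggregate fluorescence above about 70%, also judged a hit by eye on the cell image, limit read from the data, passing the limit was not always enough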;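 further: cells exposed to compound for three days before fixation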
M1 agonist = M1 muscarinic receptor agonism; 3% of 64,000 active; CHO-M1 cells, Fluo-4 calcium fluorescence, agonist mode; active compounds read high; B-score at 10 µM; AID 626;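 active means fluorescence rise, raw or as B-score row- and column-corrected plate score, outside the 99.7% band of its plate's samples, either direction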
D1 PAM confirm = D1 receptor (human) allosteric modulation, confirmed | shares compounds with D1 mod | HEK293 D1 CRE-luciferase, dopamine EC30 potentiation; active compounds read high | luminescence at 10 µM | 88% of 2,200 active | AID 642;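 active means luminescence in either of two replicates above the same-plate mean plus 3 SD of the low-dose dopamine control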
D1 ag no DA = D1 (human) signaling in absence of dopamine | shares compounds with D1 mod | HEK293 D1 CRE-luciferase, luminescence, no dopamine; active compounds read high | luminescence at 10 µM | 0.8% of 1,900 active; in the data active means luminescence above about 3900
Isoprot counter = counter-screen for D1 modulators: isoproterenol response in HEK293 cells; shares compounds with D1 mod; HEK293 D1 CRE-luciferase, isoproterenol EC30 counter-screen; AID 647; calls only at 10 µM; 63% of 2,200 active;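 active means luminescence in either replicate above plate mean of wells with a partly effective reference agonist dose plus 3 SD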;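 further: isoproterenol raises cAMP through native beta-adrenoceptor Gs so signal bypasses D1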
Active calls of the source: *.

How did Cc1ccc(N2CC(c3nc4ccccc4[nH]3)CC2=O)c(C)c1 (stereo not given) do in these assays?
M1 antag: 0.19; D1 mod: 11*; WNV protease inh: -0.07; M1 agonist: -0.42; D1 PAM confirm: 6760; D1 ag no DA: 1648; Isoprot counter: inactive

How did CC1CCN(c2nnc(N)s2)CC1 do in these assays?
M1 antag: -0.067; D1 mod: 2.8*; WNV protease inh: -0.02; Htt clearance: -20; M1 agonist: -0.013; D1 PAM confirm: 4832; D1 ag no DA: 944; Isoprot counter: inactive

Results for O=C(Nc1ccc(F)cc1F)NC1CC(=O)N(Cc2ccccc2)C1 (stereo not given) ?
M1 antag: -0.24; D1 mod: -0.28; WNV protease inh: 0.49; M1 agonist: 0.72

Results for CCOC(=O)C(C)Sc1nc(-c2cccs2)ccc1C#N (stereo not given) ?
M1 antag: 0.65; WNV protease inh: -0.18; Htt clearance: 51; M1 agonist: -2.6

How did Cc1ccc(C(=O)c2cc(C)sc2NC(=O)CN2CCN(C(=O)c3ccco3)CC2)cc1 do in these assays?
M1 antag: 0.84; D1 mod: 0.5; WNV protease inh: -0.97; M1 agonist: 0.42

Results for Cc1cc(=O)n(CC=C(Cl)Cl)c2ccccc12 ?
M1 antag: -0.25; D1 mod: 2.9*; WNV protease inh: -0.83; M1 agonist: 0.088; D1 PAM confirm: 7272*; D1 ag no DA: 1672; Isoprot counter: inactive

How did Cc1cc(NC(=O)c2cc(C(C)C)on2)no1 do in these assays?
M1 antag: -0.096; D1 mod: -0.28; WNV protease inh: -0.11; M1 agonist: -0.039

How did CCN1CCN(CC(=O)c2c[nH]c3ccc(C)cc23)CC1 do in these assays?
Htt clearance: 29

How did CC1=CCC(C(=O)O)(C(=O)N/N=C/c2cccs2)C(c2ccc([N+](=O)[O-])cc2)C1 (stereo not given) do in these assays?
Htt clearance: 23

Results for CC(C)N(Cc1nnc(-c2ccccc2Cl)o1)C(=O)c1cccc(C#N)c1 ?
M1 antag: 1.2; WNV protease inh: 1.1; M1 agonist: -0.0099

Results for O=C(Nc1ccc2c(c1)OCO2)N1CCN(c2ncc(C(F)(F)F)cc2Cl)CC1 ?
Htt clearance: -16

How did Nc1nc(-c2ccc(Cl)cc2)cc(C(F)(F)F)n1 do in these assays?
M1 antag: -0.17; D1 mod: 19*; WNV protease inh: -0.94; Htt clearance: -26; M1 agonist: 0.86; D1 PAM confirm: 19568*; D1 ag no DA: 1592; Isoprot counter: active

Results for COC(=O)CSc1nnc(-c2ccoc2C)n1-c1ccc(C)cc1 ?
M1 antag: 0.79; D1 mod: 1.1; WNV protease inh: -1.1; Htt clearance: -27; M1 agonist: 0.57

Results for CC(=O)C(C)Oc1ccc2c3c(c(=O)oc2c1)CCCC3 (stereo not given) ?
M1 antag: -1.1; D1 mod: 7.8*; WNV protease inh: -0.74; Htt clearance: -18; M1 agonist: -0.033; D1 PAM confirm: 8432*; Isoprot counter: active

Results for CC(=O)Nc1cc2c(cc1C(=O)c1ccc(C)cc1)OCCO2 ?
M1 antag: 0.3; D1 mod: 6.2*; WNV protease inh: 1.2; Htt clearance: -20; M1 agonist: 0.81; D1 PAM confirm: 15264*; D1 ag no DA: 1428; Isoprot counter: active

How did Cc1ccc(C)c(/C(O)=C2\C(=O)C(=O)N(CCCn3ccnc3)C2c2cccnc2)c1 (stereo not given) do in these assays?
Htt clearance: 32

Results for CCn1c(SCC(=O)NCC(=O)Nc2ccc(F)cc2)nnc1-c1cccs1 ?
M1 antag: 0.43; D1 mod: 3*; WNV protease inh: 0.03; Htt clearance: 56; M1 agonist: 0.52; D1 PAM confirm: 4428; D1 ag no DA: 1640; Isoprot counter: inactive

Results for CCC(C)Sc1nc2c(c(=O)n1C)SC(C)C2 (stereo not given) ?
M1 antag: -1.1; D1 mod: 3.9*; WNV protease inh: -0.14; M1 agonist: -0.02; D1 PAM confirm: 8748*; D1 ag no DA: 1640; Isoprot counter: inactive

How did Cc1ccccc1-c1nc(CN2CCC(C(=O)NCCCN3CC(C)CC(C)C3)CC2)c(C)o1 (stereo not given) do in these assays?
M1 antag: -0.66; D1 mod: -1.1; WNV protease inh: -0.25; M1 agonist: 0.079

How did Nc1nc2c3ccccc3nc(Cc3ccccc3)n2n1 do in these assays?
M1 antag: -0.64; D1 mod: 16*; WNV protease inh: -0.53; Htt clearance: -46; M1 agonist: 0.38; D1 PAM confirm: 11064*; D1 ag no DA: 1640; Isoprot counter: active

What do the screens show for `COC(=O)c1oc2ccc(Br)cc2c1-n1cccc1`?
M1 antag: -0.39; D1 mod: 8.3*; WNV protease inh: 0.89; Htt clearance: -31; M1 agonist: -0.087; D1 PAM confirm: 6260*; D1 ag no DA: 1564; Isoprot counter: active

Results for O=C(NCc1ccccn1)c1coc(=O)c(Br)c1 ?
M1 antag: -0.059; D1 mod: 0.51; WNV protease inh: 0.03; Htt clearance: 36; M1 agonist: 0.18

How did COC(=O)CNC(=O)Cc1c(F)cccc1Cl do in these assays?
M1 antag: 0.26; D1 mod: 0.32; WNV protease inh: -0.63; Htt clearance: -2; M1 agonist: 0.2

How did N#Cc1nc(-c2ccccc2F)oc1NC1CCCCC1 do in these assays?
M1 antag: -0.0082; D1 mod: 9.7*; WNV protease inh: -0.44; Htt clearance: 16; M1 agonist: 0.47; D1 PAM confirm: 18604*; D1 ag no DA: 1740; Isoprot counter: active

What do the screens show for `COc1ccc(C2NC(=O)CS2)cc1OC` (stereo not given)?
M1 antag: -0.16; D1 mod: 5.8*; WNV protease inh: 0.23; Htt clearance: 24; M1 agonist: 0.027; D1 PAM confirm: 13168*; Isoprot counter: active

What do the screens show for `Cc1cc(C(=O)NCc2ccccc2Br)no1`?
M1 antag: 0.0042; D1 mod: 0.059; WNV protease inh: -0.5; Htt clearance: -33; M1 agonist: -0.0016

Results for CCOC(=O)c1cc2c(=O)n3ccccc3nc2n(Cc2ccc(Cl)cc2)c1=N ?
M1 antag: -0.73; D1 mod: 0.29; WNV protease inh: -0.01; M1 agonist: 0.64
